{"source": "the supplement of paper PMC8728848", "assay_in_all_cases": "glycan array binding signal (z-score within array); higher = stronger binding", "details_in_all_cases": "glycan notation: IUPAC condensed, linker removed", "key": {"[1]": {"target": "Fuc(a1-2)Gal(b1-3)GlcNAc(b1-2)Man(a1-3)[Fuc(a1-2)Gal(b1-3)GlcNAc(b1-2)Man(a1-6)]Man(b1-4)GlcNAc(b1-4)GlcNAc", "outline": "(§1)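 Negative Z-scores can be read as non-binding. The Z-score is calculated within each array and then averaged across arrays of one protein sequence at different concentrations or buffers and across linkers. Arrays, 3228 in all, were curated from the Consortium for Functional Glycomics database and kept only where the protein sequence was available.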"}, "[2]": {"target": "Fuc(a1-2)Gal(b1-3)[Fuc(a1-4)]GlcNAc(b1-2)Man(a1-3)[Fuc(a1-2)Gal(b1-3)[Fuc(a1-4)]GlcNAc(b1-2)Man(a1-6)]Man(b1-4)GlcNAc(b1-4)[Fuc(a1-6)]GlcNAc(b1-4)[Fuc(a1-6)]GlcNAc", "outline": "as §1"}, "[3]": {"target": "Fuc(a1-2)Gal(b1-4)GlcNAc(b1-3)Gal(b1-4)GlcNAc(b1-2)Man(a1-3)[Fuc(a1-2)Gal(b1-4)GlcNAc(b1-3)Gal(b1-4)GlcNAc(b1-2)Man(a1-6)]Man(b1-4)GlcNAc(b1-4)GlcNAc", "outline": "as §1"}, "[4]": {"target": "Fuc(a1-2)[Gal(a1-3)]Gal(b1-4)GlcNAc(b1-2)Man(a1-3)[Fuc(a1-2)[Gal(a1-3)]Gal(b1-4)GlcNAc(b1-2)Man(a1-6)]Man(b1-4)GlcNAc(b1-4)GlcNAc", "outline": "as §1"}, "[5]": {"target": "Fuc(a1-2)[GalNAc(a1-3)]Gal(b1-4)GlcNAc(b1-3)Gal(b1-4)GlcNAc(b1-3)Gal(b1-4)GlcNAc", "outline": "as §1"}, "[6]": {"target": "Fuc(a1-2)[GalNAc(a1-3)]Gal(b1-4)[Fuc(a1-3)]GlcNAc", "outline": "as §1"}, "[7]": {"target": "Fuc(a1-3)[Gal(b1-4)]GlcNAc(b1-2)Man", "outline": "as §1"}, "[8]": {"target": "Fuc(a1-3)[Gal(b1-4)]GlcNAc(b1-2)Man(a1-3)[Fuc(a1-3)[Gal(b1-4)]GlcNAc(b1-2)Man(a1-6)]Man(b1-4)GlcNAc(b1-4)GlcNAc", "outline": "as §1"}, "[9]": {"target": "Gal(a1-3)[Gal(a1-4)]Gal(b1-4)GlcNAc", "outline": "as §1"}, "[10]": {"target": "Gal(b1-3)GalNAc(b1-4)Gal(b1-4)Glc", "outline": "as §1"}, "[11]": {"target": "Gal(b1-3)[Fuc(a1-4)]GlcNAc(b1-3)Gal(b1-4)[Fuc(a1-3)]GlcNAc", "outline": "as §1"}, "[12]": {"target": "Gal(b1-3)[Neu5Ac(b2-6)]GalNAc", "outline": "as §1"}, "Gal(b1-4)GlcNAc": {"target": "Gal(b1-4)GlcNAc", "outline": "as §1"}, "[13]": {"target": "Gal(b1-4)GlcNAc(a1-6)Gal(b1-4)GlcNAc", "outline": "as §1"}, "[14]": {"target": "Gal(b1-4)GlcNAc(b1-2)Man(a1-3)[Man(a1-6)]Man(b1-4)GlcNAc(b1-4)GlcNAc", "outline": "as §1"}, "[15]": {"target": "Gal(b1-4)GlcNAc(b1-2)[Gal(b1-4)GlcNAc(b1-6)]Man(a1-6)[Gal(b1-4)GlcNAc(b1-2)Man(a1-3)]Man(b1-4)GlcNAc(b1-4)[Fuc(a1-6)]GlcNAc", "outline": "as §1"}, "[16]": {"target": "Gal(b1-4)GlcNAc(b1-3)Gal(b1-4)GlcNAc(b1-2)[Gal(b1-4)GlcNAc(b1-3)Gal(b1-4)GlcNAc(b1-6)]Man(a1-6)[Gal(b1-4)GlcNAc(b1-3)Gal(b1-4)GlcNAc(b1-2)Man(a1-3)]Man(b1-4)GlcNAc(b1-4)GlcNAc", "outline": "as §1"}, "[17]": {"target": "Gal(b1-4)GlcNAc(b1-3)Gal(b1-4)GlcNAc(b1-2)[Gal(b1-4)GlcNAc(b1-3)Gal(b1-4)GlcNAc(b1-6)]Man(a1-6)[Gal(b1-4)GlcNAc(b1-3)Gal(b1-4)GlcNAc(b1-2)Man(a1-3)]Man(b1-4)GlcNAc(b1-4)[Fuc(a1-6)]GlcNAc", "outline": "as §1"}, "[18]": {"target": "Gal(b1-4)GlcNAc(b1-3)Gal(b1-4)GlcNAc(b1-3)Gal(b1-4)GlcNAc(b1-2)Man(a1-3)[Gal(b1-4)GlcNAc(b1-3)Gal(b1-4)GlcNAc(b1-3)Gal(b1-4)GlcNAc(b1-2)Man(a1-6)]Man(b1-4)GlcNAc(b1-4)[Fuc(a1-6)]GlcNAc", "outline": "as §1"}, "[19]": {"target": "Gal(b1-4)GlcNAc(b1-3)Gal(b1-4)GlcNAc(b1-6)[Gal(b1-3)]GalNAc", "outline": "as §1"}, "Gal(b1-6)Gal": {"target": "Gal(b1-6)Gal", "outline": "as §1"}, "[20]": {"target": "GalNAc(b1-4)GlcNAc(b1-2)Man", "outline": "as §1"}, "GalNAc3S(b1-4)GlcNAc": {"target": "GalNAc3S(b1-4)GlcNAc", "outline": "as §1"}, "Glc(b1-6)Glc": {"target": "Glc(b1-6)Glc", "outline": "as §1"}}, "note": "Many of the other results were omitted from the sample, so the strongest signals are more common in it than they were.", "data": [{"binder": "BT4246 (Bacteroides thetaiotaomicron), Q89ZX5 (protein) MGSSHHHHHHENLYFQGHMASDYLDVVPPEQPNIDDAMSSPTRALGFLYSCYGGVSTDLPSAYLGEINSTTDEYVLPYSWNTDGYWGAYAFNTASSTNQDWLWGTTYQYIGQCYLFLQKLENAGSDIASDAEKEQWRAECQFLVAYYHFATLRRYGPIPITDSYIPMDTPTSEYNGRFHFDYCVDWIANQLDEAAKVLPANRTVTNEWGRATSTIAKAVKARLLLYAASPLWNGSFPYPNWQNENFETPGYGKALVSNTYDKSKWERALAACQEALTLATTSGDRELYDDDEYYSRQSLNLPFVPGVADVEDNKEFLKNVMKMRYAVSTRESEGNKEIIWGLSNQFDFYSRYPLRILKKSDGTWHAGYSGVSPTLYTFEHFYTANGKLPEKDLDFTPSSEWFESAGISSREDIIKLNVGREPRFYAWMAFDGGDYGTKFAAGSPLKLEMRNSEMHGYNPSLFNRDHSVTGFLTQKFVDPVTEFYTAGGSTSGTSAPTILFRLAELYLNVAECHAALGNTQEAIDALNPVRERAGIPKLTLADITNNMTIKDWVHNERFVELWNEGHRFFDVRRWAEGAKYFGANKREGLNAEVQSPTFEEFNKRTTVDAPYVWENRMYLNPVFYNEVYKNPQMVQAPGY", "values": [{"measurement": "glycan array binding signal (z-score)", "setting": "[1]", "result": 3.2}, {"measurement": "glycan array binding signal (z-score)", "setting": "[2]", "result": -0.111}, {"measurement": "glycan array binding signal (z-score)", "setting": "[3]", "result": 0.084}, {"measurement": "glycan array binding signal (z-score)", "setting": "[4]", "result": 2.43}, {"measurement": "glycan array binding signal (z-score)", "setting": "[5]", "result": 0.74}, {"measurement": "glycan array binding signal (z-score)", "setting": "[6]", "result": -2.1}, {"measurement": "glycan array binding signal (z-score)", "setting": "[7]", "result": 0.571}, {"measurement": "glycan array binding signal (z-score)", "setting": "[8]", "result": -0.536}, {"measurement": "glycan array binding signal (z-score)", "setting": "[9]", "result": 0.656}, {"measurement": "glycan array binding signal (z-score)", "setting": "[10]", "result": 2.02}, {"measurement": "glycan array binding signal (z-score)", "setting": "[11]", "result": -0.234}, {"measurement": "glycan array binding signal (z-score)", "setting": "[12]", "result": -0.388}, {"measurement": "glycan array binding signal (z-score)", "setting": "Gal(b1-4)GlcNAc", "result": -1.31}, {"measurement": "glycan array binding signal (z-score)", "setting": "[13]", "result": -0.67}, {"measurement": "glycan array binding signal (z-score)", "setting": "[14]", "result": 2.35}, {"measurement": "glycan array binding signal (z-score)", "setting": "[15]", "result": -0.607}, {"measurement": "glycan array binding signal (z-score)", "setting": "[16]", "result": 2.71}, {"measurement": "glycan array binding signal (z-score)", "setting": "[17]", "result": 0.32}, {"measurement": "glycan array binding signal (z-score)", "setting": "[18]", "result": 0.125}, {"measurement": "glycan array binding signal (z-score)", "setting": "[19]", "result": -0.514}, {"measurement": "glycan array binding signal (z-score)", "setting": "Gal(b1-6)Gal", "result": 0.501}, {"measurement": "glycan array binding signal (z-score)", "setting": "[20]", "result": -0.775}, {"measurement": "glycan array binding signal (z-score)", "setting": "GalNAc3S(b1-4)GlcNAc", "result": 1.88}, {"measurement": "glycan array binding signal (z-score)", "setting": "Glc(b1-6)Glc", "result": -2.27}]}]}
